According to PubChem BioAssay (Tox21):
Records with an inconclusive call do not appear. Values without a mark were called inactive. Activity calls are given as the source filed them. Calls follow the shape of the dose curve; as a rule, active = well fitted cell-killing curve with a large enough effect in the repeat runs; inconclusive = weak or mixed curves, or effect the other way; inactive = flat fitted curve, though single readings scatter.

Assay: qHTS assay to identify small molecule that activate the aryl hydrocarbon receptor (AhR) signaling pathway - cell viability counter screen (AID 743086);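 also: HepG2 liver cells carrying the AhR DRE luciferase reporter; nearly all actives have a fitted effect of over 45% in size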
Conditions: HepG2-AhR-luc viability, CellTiter-Fluor, 24 h; series mostly up to 70.3 µM; viability change, negative = cytotoxic: at the top concentration
Source text: U.S. Tox21 Program National Center for Advancing Translational Sciences [NCATS] NIH Chemical Genomics Center [NCGC] U.S. Environmental Protection Agency [EPA] National Institutes of Environmental Health Sciences [NIEHS] National Toxicology Program [NTP] U.S. Food and Drug Administration [FDA] Tox21 Assay overview: The Aryl hydrocarbon Receptor (AhR), a member of the family of basic helix-loop-helix transcription factors, is crucial to adaptive responses to environmental changes. AhR mediates cellular responses to environmental pollutants such as aromatic hydrocarbons through induction of phase I and II enzymes but also interacts with other nuclear receptor signaling pathways A cell based HepG2-AhR-luc assay (HG2L7.5c1 cell line, developed by Dr. Michael S. Denison, University of California at Davis) was used to assess the activation of AhR. HepG2 (human hepatocellular carcinoma) cells were stably transfected with an Ah receptor-responsive firefly luciferase reporter gene plasmid containing 20 dioxin responsive elements and luciferase reporter gene. Increased luciferase activity can be used to identify the compounds that induce AhR activation. The cytotoxicity of the compounds screened against the HepG2-AhR-luc cell line was tested in parallel by measuring the cell viability using CellTiter-Fluor assay in the same wells.
Tox21 Assay Protocol Summary: 4000 cells in 5 uL/well were dispensed into white wall/solid bottom 1536-well plates using a Multidrop Combi (Thermo Fisher Scientific Inc., Waltham, MA) dispenser. After the assay plates were incubated at 37C for 5 h, 23 nL of compound or DMSO vehicle was transferred to the assay plates by a pintool station (Kalypsys, San Diego, CA). The plates were incubated at 37C for 24 hr. For cell viability measurement, 1 ul/well of CellTiter-Fluor reagent (Promega, Madison, WI) was added into the assay plates using a Flying Reagent Dispenser (FRD) (Aurora Discovery, CA),and then the assay plates were incubated at 37C for 30 min. The fluorescence intensity in the plates was measured using a ViewLux plate reader (PerkinElmer, Shelton, CT), followed by the addition of 4 uL of ONE-Glo Luciferase Assay reagent (Promega) using an FRD (Aurora Discovery). After the assay plates were incubated at room temperature for 30 min, luminescence intensity was measured using a ViewLux plate reader (Perkin Elmer).
% is scaled to controls: 0 for no effect and ±100 for the full control effect.

Compound	viability change, negative = cytotoxic	outcome
CC/C=C/CCCCCCCCCCOC(C)=O	-1.35%	
CCO/C=C1\N=C(c2ccccc2)OC1=O	2.38%	
Cc1ccc(S(=O)(=O)NC(=O)NN2CC3CCCC3C2)cc1 (stereo not given)	-0.632% [at 32.5 µM]	
O=C(c1ccccc1)c1cccc(O)c1	7.51% [at 95 µM]	
COC(=O)/C=C(\C)CCC=C(C)C	-1.65%	
O=C[C@@H](O)[C@H](O)[C@H](O)CO	3.99%	
CC(C)(C)c1ccc(N)cc1	-4.36%	
COc1cc(C(=O)NC2CCCNC2)cc(OC)c1OC (stereo not given)	-3.91%	
Cc1cc(O)c(Cl)cc1C	-1.72%	
CC(C)(C)C(=O)CC(=O)C(C)(C)C	0.605% [at 95 µM]	
CCCC(C)C(O)CC (stereo not given)	13.7%	
O=C(CCBr)N1CCN(C(=O)CCBr)CC1	18.7%	
CCOC(=O)c1ccc(N(C)C)cc1	20.2%	
CCCc1ccc(O)c(OC)c1	4.15%	
Cc1ccc(O)c(C(=O)c2ccccc2)c1	2.13% [at 95 µM]	
c1cc2ccc3ccc4ccc5cccc6c(c1)c2c3c4c56	13.2% [at 3.79 µM]	
CCCCCCCCCCCCCCBr	-1.73% [at 95 µM]	
CSC(=O)c1cccc2nnsc12	13.2%	
CC(C)OCCO	2.8%	
NC[C@H]1O[C@H](O[C@H]2[C@H](O)[C@@H](O[C@H]3O[C@H](CO)[C@@H](O)[C@H](N)[C@H]3O)[C@H](N)C[C@@H]2N)[C@H](N)[C@@H](O)[C@@H]1O		inactive

Compound	viability change, negative = cytotoxic	outcome
C[C@@H](CN1CC(=O)NC(=O)C1)N1CC(=O)NC(=O)C1	-6.26%	
CCCCCCCCOCCC#N	-2.56%	
CC[C@@]1(c2ccccc2)NC(=O)N(C)C1=O	-0.914%	
N=C(N)N	19.7%	
CC(=O)OC/C=C(/C)CCC=C(C)C	3.71%	
CC(=O)OCC(=O)[C@@]1(O)CC[C@H]2[C@@H]3CCC4=CC(=O)C=C[C@]4(C)[C@H]3[C@@H](O)C[C@@]21C	4.26%	
O=S(=O)(O)CC(O)CCl (stereo not given)	-1.09%	
CCO[Si](CC(C)C)(OCC)OCC	4.34%	
O=C(O)CCC(=O)Nc1ccc(S(=O)(=O)Nc2nccs2)cc1	-7.77% [at 32.5 µM]	
CC/C=C\CCOC(=O)c1ccccc1	-3.54%	
C/C=C(\C)C=O	-3.61% [at 95 µM]	
COC(C)(C)CC(C)=O	11.5%	
CC(C)(C)NCC(O)COc1cccc2c1CCC(=O)N2 (stereo not given)	0.216% [at 32.5 µM]	
CCCCCCCCCCCBr	-3.17%	
CCCCCC(=O)CC	12.6% [at 95 µM]	
CCCC(=O)C(CC)Sc1ccoc1C (stereo not given)	-2.42%	
Cc1ccc(Br)cc1	8.27%	
NNC(=O)OCc1ccccc1	8.1%	
CCOCCOCCOC(C)=O	5.58% [at 95 µM]	
CC(C)(C)C(=O)NCCCC(=O)O	18.1%	
